The source of these data is PubChem BioAssay (NCATS).

A short description of experiment [1]: Cell Viability - Hek293 (AID 427;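 active means compounds whose dose-response curve shows a full or clear partial loss of cell viability, called from curve shape rather than a numeric limit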;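 further: potency means the concentration at half of the fitted maximal effect; cells exposed to compound for 40 hours at 37 °C before reading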). Conditions: qHTS. The essentials:
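qHTS, human embryonic kidney (adenovirus-transformed) cells; 40 hr cpd, 37 °C; CellTiter-Glo ATP luminescence. Norm: DMSO = 0, 100 uM tamoxifen = 100% inhibition. Hill-fit AC50.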
(In general: In qHTS, concentration-response curves come from the screen itself.)

The nature of experiment [2]: Cell Viability - N2a (AID 540).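 Further: cells exposed to compound for 40 h at 37 °C; plate controls were DMSO alone for no effect and tamoxifen control for full effect; nearly all actives have a fitted effect of over 45% in size.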 Conditions: N2a mouse neuroblastoma cell viability; activity change, negative = cytotoxicity: at 92.2 µM (top of the series). In short, it runs like this:
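Luminescent ATP signal (CellTiter-Glo, 20 min at room temperature) served as the viability read-out after N2a cells were treated with compounds for 40 hours at 37 °C. Concentration-response data were fitted to the Hill equation for AC50.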

Experiment [3] in a line: Cell Viability - H-4-II-E (AID 543). Further: on the % scale 0 is the no-effect control and ±100 the full control effect; nearly all actives have a fitted effect of over 35% in size. Conditions: H-4-II-E rat hepatoma viability; series mostly up to 92.2 µM. In short, it runs like this: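 Luminescent ATP signal (CellTiter-Glo) served as the viability read-out, with cytotoxicity seen as a concentration-dependent ATP drop. Cells were treated for 40 hours in complete medium. AC50 values derive from Hill-equation modelling.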

A short description of experiment [4]: Cellular Toxicity (caspase-3) SHSY5Y (AID 657). Conditions: SH-SY5Y caspase-3 activation, DMSO zero, 10 µM staurosporine = 100%; series mostly up to 91.7 µM. The essentials:
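SH-SY5Y human neuroblastoma cells, 1500/well, exposed to compound for 16 hours at 37 °C in complete medium. Caspase-3/7 activity read by Caspase-Glo luminescence after 1 hr at room temperature, normalized to DMSO and 10 uM staurosporine; AC50 from Hill fit.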

Experiment [5] can be described thus: Cellular Toxicity (caspase-3) Mesangial (AID 660).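 Further: cells exposed to compound for 16 h before the caspase read.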 Conditions: mesangial cells, normalized: DMSO 0%, 100 µM tamoxifen 100%; series mostly up to 91.7 µM. The essentials:
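Mesangial cells, 1000/well, 5 h settle at 37 °C; compound 16 h, 37 °C; Caspase-Glo 3/7 reagent 20 min RT; luminescence. Norm.: DMSO = 0%, tamoxifen 100 uM = 100%. AC50, Hill fit.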

The nature of experiment [6]: Cellular Toxicity (caspase-3) SK-N-SH (AID 661).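 Further: 0% = DMSO basal and 100% = 10 µM staurosporine.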 Conditions: SK-N-SH caspase-3 activation, qHTS; series mostly up to 91.7 µM. The essentials: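 Human neuroblastoma SK-N-SH, 1500 cells/well, 5 hr pre-incubation, then compound 16 hr, 37 °C. Caspase-Glo 3/7 reagent, 1 hr RT, luminescence. Norm. to DMSO/10 uM staurosporine; Hill-fit AC50.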
Experiment [7] can be described thus: Cell Viability - LYMP1-003 - Assay at 24 hr (AID 963).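 Further: plate controls were DMSO only for no effect and tetraoctylammonium bromide positive control for full effect.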 Conditions: LYMP1-003 lymphoblastoid cell viability; series mostly up to 92.2 µM. In short, it runs like this:
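Cells seeded at 2500/well, 5 hr at 37 C; compounds added; 24 hr at 37 C; CellTiter-Glo added, 30 min room temperature; luminescence read. Decrease in ATP taken as cytotoxicity, AC50 from Hill modelling.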

Experiment [8] can be described thus: Cell Viability - LYMP2-003 (AID 965).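 Further: cells exposed to compounds for 24 h before reading; 0% = DMSO only and full effect = 92 µM tetraoctylammonium bromide; nearly all actives have a fitted effect of over 50% in size.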 Conditions: LYMP2-003 lymphoblastoid cell viability; series mostly up to 92.2 µM. The essentials: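 Human lymphoblastoid LYMP2-003 cells, 2500/well, exposed to compounds for 24 h at 37 C in complete medium. Viability read as intracellular ATP by CellTiter-Glo luminescence; AC50 from Hill-equation fits of qHTS concentration-response data.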

Experiment [9] can be described thus: Cell Viability - LYMP2-005 (AID 967).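 Further: plate controls were DMSO only for no effect and 92 µM tetraoctylammonium bromide control for full effect.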 Conditions: LYMP2-005 lymphoblastoid cell viability; series mostly up to 92.2 µM. In short, it runs like this: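 Human lymphoblastoid LYMP2-005 cells, 2,500 per well in complete medium, rested 5 h at 37C then compound-treated 24 h at 37C. Intracellular ATP read by CellTiter-Glo luminescence after 30 min at room temperature; AC50 from Hill-equation fits of concentration-response data.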

Experiment [10] can be described thus: Cell Viability - LYMP2-009 (AID 968).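 Further: 0% = DMSO alone and the full-kill end = tetraoctylammonium bromide at 92 µM; nearly all actives have a fitted effect of over 55% in size.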 Conditions: LYMP2-009 lymphoblastoid cell viability; series mostly up to 92.2 µM.
Experiment [11] is described as follows: Cell Viability - LYMP2-013 (AID 970).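 Further: 0% = DMSO only and full inhibition = tetraoctylammonium bromide control; nearly all actives have a fitted effect of over 55% in size.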 Conditions: LYMP2-013 lymphoblastoid cells viability; series mostly up to 92.2 µM. The essentials:
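qHTS; 2500 lymphoblastoid cells/well; 5 hr 37 C settle; cpd 24 hr 37 C; CellTiter-Glo, 30 min RT; luminescence. AC50 = Hill fit.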

A short description of experiment [12]: Cell Viability - LYMP2-017 (AID 972). Further: on the % scale 0 is the no-effect control and ±100 the full control effect; nearly all actives have a fitted effect of over 55% in size. Conditions: LYMP2-017 lymphoblastoid cell viability; series mostly up to 92.2 µM. The essentials:
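2500 cells/well, 5 h 37 C; cpd 24 h 37 C in complete medium; CellTiter-Glo, 30 min RT; luminescence (ATP). AC50 via Hill fit, qHTS.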

Experiment [13] in a line: Cell Viability - LYMP2-023 (AID 975).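 Further: cellular ATP measured by luciferase luminescence as viability proxy; plate controls were DMSO only for no effect and 92 µM tetraoctylammonium bromide control for full effect; nearly all actives have a fitted effect of over 55% in size.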 Conditions: LYMP2-023 lymphoblastoid cell viability; series mostly up to 92.2 µM. The essentials: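 2500 cells/well, 5 hr 37 C; cpd 24 hr 37 C; CellTiter-Glo, 30 min RT; luminescence. qHTS conc-response, Hill fit -> AC50. Pos ctrl tetraoctylammonium bromide.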
A short description of experiment [14]: Cell Viability - LYMP2-016 (AID 984). Conditions: LYMP2-016 lymphoblastoid cell viability, qHTS; series mostly up to 92.2 µM. In short, it runs like this: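 Human lymphoblastoid LYMP2-016 cells, 2500 per well, treated with compounds for 24 h at 37 C. Viability read as intracellular ATP by CellTiter-Glo luminescence after 30 min at room temperature; AC50 from Hill fits of concentration-response.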

Experiment [15] deals with Vitamin D3 receptor (Homo sapiens) (UniProt P11473). As to the kind of experiment: qHTS assay for small molecule antagonists of vitamin D receptor signaling (AID 588541; calls by dose curve;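 further: receptor activated by calcitriol during compound treatment; on the % scale 0 is the no-effect control and ±100 the full control effect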). Conditions: HEK293T VDR-UAS-bla, beta-lactamase ratio, antagonist mode; series mostly up to 76.7 µM. In short, it runs like this: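 Antagonist-mode beta-lactamase reporter assay: HEK293T VDR-UAS-bla cells were exposed to titrated compound alongside 1-alpha,25-dihydroxyvitamin D3 at 3 nM final for 16 h. Values were normalized to the 50 nM agonist control and DMSO basal, with IC50 and efficacy from Hill equation fits.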

Experiment [16] is described as follows: qHTS assay for small molecule agonists of retinoid X receptor alpha signaling (AID 588544). Conditions: HEK293T RXRa-UAS-bla, beta-lactamase reporter, 18 h; 530 nm emission.
The nature of experiment [17]: qHTS assay for small molecule activators of the p53 signaling pathway (AID 651743; active means well fitted activation curve with a large enough effect in the signal ratio, not every such curve was filed as active; the % refers to the signal ratio; further: % of control where 0% means no effect). Conditions: HCT-116 p53RE-bla, beta-lactamase FRET ratio, 16 h; activation: stronger effect = higher value. In short, it runs like this:
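Read-out is fluorescence intensity from the LiveBLAzer B/G FRET substrate, added for 2 hours at room temperature after HCT-116 p53RE-bla cells had been incubated with compounds for 16 hours at 37 C.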

A short description of experiment [18]: qHTS assay for small molecule agonists of the antioxidant response element (ARE) signaling pathway measured by Nrf2-dependant transcriptional activity - cell viability counter screen (AID 720653; active means well fitted curve in the direction sought with a large enough effect in the repeat runs; an effect the other way counts as inactive or inconclusive; further: on the % scale 0 is the no-effect control and ±100 the full control effect). Conditions: ARE-bla HepG2 viability, CellTiter-Glo ATP luminescence, 16 h; stronger effect = lower value. The essentials:
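Cytotoxicity counter screen: intracellular ATP quantified by CellTiter-Glo luminescence in the same ARE-bla HepG2 plates, after 16 h compound exposure and a 2 h beta-lactamase substrate step.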

A short description of experiment [19]: qHTS assay for cell viability of HEK293 cells (AID 743288). Further: on the % scale 0 is the no-effect control and ±100 the full control effect; nearly all actives have a fitted effect of over 50% in size. Conditions: ATP luminescence (CellTiter-Glo), 18 h, stronger effect = lower value. In short, it runs like this: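 Parental HEK293 cells, 2,000 per well, preincubated at least 5 h at 37 C, then exposed to compounds in DMSO for 18 h at 37 C. Viability by CellTiter-Glo ATP luminescence after 30 min at room temperature.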

Experiment [20] can be described thus: Cellular Toxicity (caspase-3) Renal Proximal Tubule (AID 667).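 Further: cells exposed to compound for 16 hours at 37 °C before detection; 0% = DMSO basal and 100% = 10 µM staurosporine.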 Conditions: renal proximal tubule cells; series mostly up to 91.7 µM. In short, it runs like this: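 Freshly isolated primary rat kidney proximal tubule cells, 1000/well, treated 16 hr at 37 °C, then Caspase-Glo 3/7 luminescence after 1 hr. Normalized to DMSO and 10 uM staurosporine; AC50 from Hill fit.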

Values joined by “and” are separate entries in the source; they are usually repeats but may differ in a detail not shown here. Equal entries are not always repeated. Records with an inconclusive call do not appear. Active and inactive are the calls of the source. Unless noted, the call rests on the fitted dose curve; in most records, active means well fitted curve in the direction sought with a large enough effect; inconclusive means small, poorly fitted or top-dose-only effect, or another doubt; inactive means no such curve, though single readings can be large; an effect the other way counts as inactive or inconclusive.

Vitamin D3 receptor (Homo sapiens), sequence (P11473 whole entry, looked up): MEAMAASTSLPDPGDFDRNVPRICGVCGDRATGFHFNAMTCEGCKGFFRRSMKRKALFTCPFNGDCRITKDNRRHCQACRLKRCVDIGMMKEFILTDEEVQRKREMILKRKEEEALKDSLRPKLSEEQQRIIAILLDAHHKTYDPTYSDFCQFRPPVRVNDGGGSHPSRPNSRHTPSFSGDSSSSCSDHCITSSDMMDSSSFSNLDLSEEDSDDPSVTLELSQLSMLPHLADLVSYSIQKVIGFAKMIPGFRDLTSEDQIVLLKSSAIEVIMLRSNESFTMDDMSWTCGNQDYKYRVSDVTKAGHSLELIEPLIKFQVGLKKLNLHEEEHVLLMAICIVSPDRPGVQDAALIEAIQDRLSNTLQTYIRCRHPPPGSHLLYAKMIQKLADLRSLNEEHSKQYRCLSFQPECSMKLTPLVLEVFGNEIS

`CC[N+](=O)[O-]`: the Potency in experiment [1] was > 92 µM (inactive). For the same molecule, the Potency entry in experiment [2], in experiment [3], in experiment [6], in experiment [8], in experiment [9] and in [10] was “inactive” in each case. The Potency entry in [11], in experiment [12], in experiment [13] and in [14] was “inactive” each time. The molecule was classed as inactive in [4], in experiment [5], in experiment [7] and in experiment [15]. For the same molecule, the max response in experiment [16] was -9.1%; in [18], 9.27% (inactive); in [19], 0.073% (inactive). Also, in experiment [17], the activation was -3.29% (inactive).
For the molecule `N#CC(O)c1ccccc1` (centres undefined), the Potency in experiment [1] was > 92 µM (inactive). For the same molecule, the Potency result in experiment [2], in [3], in experiment [6], in experiment [8], in experiment [9] and in experiment [10] was “inactive” in each case. The Potency result in [11], in experiment [12] and in experiment [14] was “inactive” in each case. In addition, the call in [5], in experiment [20], in [7] and in [15] was inactive. Also, the max response was -0.409% in experiment [16] and 12.9% (inactive) in [18].
Consider `Cc1ccc(N)cc1N`, for which the Potency in experiment [1] is > 92 µM (inactive). In addition, the Potency entry in experiment [2], in [3], in [6], in [8], in experiment [9] and in experiment [10] was “inactive” throughout. Further, the Potency entry in [11], in [12] and in experiment [14] was “inactive” each time. In addition, the call in experiment [5], in [7] and in [15] was inactive. In addition, the max response in [16] is -4.9% and 16.6%; in experiment [19], 6.42% (inactive) and -0.208% (inactive). For the same molecule, in experiment [17], the activation is -3.51% (inactive) and -0.675% (inactive).
`ClC(Cl)(Cl)C(Cl)(Cl)Cl`: in experiment [1], the Potency is > 92 µM (inactive). In addition, the Potency result in experiment [2], in experiment [3], in experiment [6], in [8], in [9] and in [10] was “inactive” each time. The Potency result in [11], in [12], in experiment [13] and in [14] was “inactive” in each case. The outcome in experiment [4], in experiment [5], in experiment [20], in experiment [7] and in [15] was inactive. Also, the max response in experiment [16] is 0.0695%; in experiment [18], -0.289% (inactive); in experiment [19], 3.22% (inactive). Moreover, the activation in experiment [17] is -2.98% (inactive).
As for `BrCC(Br)C1CCC(Br)C(Br)C1` (centres undefined), the Potency in [1] is > 92 µM (inactive). The Potency result in [2], in [6], in [8], in [9], in experiment [10] and in experiment [11] was “inactive” throughout. Besides, the Potency result in experiment [12] and in [14] was “inactive” each time. The molecule was called inactive in [4], in experiment [5], in experiment [20] and in [7]. Moreover, the values for the max response in experiment [16], in experiment [18] and in experiment [19] were 6.74%, -1.58% (inactive) and 1.74% (inactive), respectively. Also, in experiment [17], the activation was -5.49% (inactive).
Turning to `C=CCBr`, the Potency in [1] is > 92 µM (inactive). The Potency result in experiment [2], in experiment [3], in [6], in experiment [8], in experiment [9] and in [10] was “inactive” throughout. Moreover, the Potency entry in [11], in experiment [12], in experiment [13] and in [14] was “inactive” in each case. Besides, the molecule was called inactive in [4], in [5], in experiment [20] and in experiment [15]. Further, the results for the max response in experiment [16], in [18] and in experiment [19] were -11.7%, -1.79% (inactive) and -2.53% (inactive), respectively. Further, the activation in experiment [17] was -2.4% (inactive).
As for `ClCCOCOCCCl`, the Potency in [1] was > 92 µM (inactive). Moreover, the Potency result in [2], in experiment [3], in experiment [8], in experiment [9], in experiment [10] and in experiment [12] was “inactive” each time. The Potency result in experiment [13] and in experiment [14] was “inactive” each time. For the same molecule, the result in experiment [4], in [20], in [7] and in experiment [15] was inactive. In addition, the max response in experiment [16] was -19.5%; in [18] it was -12.6% (inactive); in [19] it was -1.26% (inactive). In experiment [17], the activation was -4.18% (inactive).
